Tests used:
Assay in all cases: log2 ratio of Biotin-Ahx-Ub-VS probe labelling (fragment/DMSO); higher = less target engagement (more negative = stronger competition), active = hit call of the paper (q ≤ 0.05, log2 ratio ≤ -1)
Conditions in all cases: compound concentration: 200 uM; treatment time: 3 h
[1] = target: USP34 (UniProt Q70CQ2)
Method in brief: (§1)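 The table lists average log2 ratios of fragment over vehicle, from an unpaired t-test on global-median-normalised Spectronaut label-free quantities. Proteins with ≥2 unique peptides were used. Samples were HEK293T lysate (495 µg) treated in triplicate with fragment at 200 µM or vehicle for 3 h, then with Biotin-Ahx-Ub-VS (0.5 µM final) for 1 h, with labelled DUBs NeutrAvidin-enriched and run by diaPASEF LC-MS/MS.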

[2] = target: T1, USP36 (UniProt Q9P275)
T1 sequence (whole entry): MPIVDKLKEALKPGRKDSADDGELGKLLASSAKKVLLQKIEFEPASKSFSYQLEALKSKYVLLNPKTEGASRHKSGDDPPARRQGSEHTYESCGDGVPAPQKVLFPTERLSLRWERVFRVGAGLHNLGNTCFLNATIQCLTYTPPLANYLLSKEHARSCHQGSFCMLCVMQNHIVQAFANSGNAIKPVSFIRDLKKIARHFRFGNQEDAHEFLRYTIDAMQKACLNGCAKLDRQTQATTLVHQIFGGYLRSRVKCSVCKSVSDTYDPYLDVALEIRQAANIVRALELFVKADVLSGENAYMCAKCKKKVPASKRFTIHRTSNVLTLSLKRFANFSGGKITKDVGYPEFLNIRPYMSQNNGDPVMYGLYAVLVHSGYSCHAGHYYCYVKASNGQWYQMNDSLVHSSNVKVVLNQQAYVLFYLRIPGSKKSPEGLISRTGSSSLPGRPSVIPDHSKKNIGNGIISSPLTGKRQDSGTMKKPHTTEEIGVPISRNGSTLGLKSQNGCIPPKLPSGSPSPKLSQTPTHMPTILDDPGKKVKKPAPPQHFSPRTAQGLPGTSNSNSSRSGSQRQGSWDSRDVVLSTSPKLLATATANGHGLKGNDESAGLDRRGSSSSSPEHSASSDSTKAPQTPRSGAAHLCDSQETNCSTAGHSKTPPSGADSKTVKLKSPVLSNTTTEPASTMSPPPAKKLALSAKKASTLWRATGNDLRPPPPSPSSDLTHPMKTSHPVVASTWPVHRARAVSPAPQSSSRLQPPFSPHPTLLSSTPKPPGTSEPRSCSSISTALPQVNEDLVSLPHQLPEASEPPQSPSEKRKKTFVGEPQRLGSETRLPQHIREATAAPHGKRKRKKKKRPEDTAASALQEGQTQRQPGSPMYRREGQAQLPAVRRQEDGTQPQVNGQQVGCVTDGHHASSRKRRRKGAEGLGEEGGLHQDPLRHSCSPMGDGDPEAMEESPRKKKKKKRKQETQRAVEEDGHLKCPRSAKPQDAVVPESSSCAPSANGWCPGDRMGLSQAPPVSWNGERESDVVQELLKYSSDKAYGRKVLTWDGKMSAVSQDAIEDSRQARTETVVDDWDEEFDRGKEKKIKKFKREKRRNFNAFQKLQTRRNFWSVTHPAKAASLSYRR
Method in brief: as §1

[3] = target: T2, USP38 (UniProt Q8NB14)
T2 sequence (whole entry): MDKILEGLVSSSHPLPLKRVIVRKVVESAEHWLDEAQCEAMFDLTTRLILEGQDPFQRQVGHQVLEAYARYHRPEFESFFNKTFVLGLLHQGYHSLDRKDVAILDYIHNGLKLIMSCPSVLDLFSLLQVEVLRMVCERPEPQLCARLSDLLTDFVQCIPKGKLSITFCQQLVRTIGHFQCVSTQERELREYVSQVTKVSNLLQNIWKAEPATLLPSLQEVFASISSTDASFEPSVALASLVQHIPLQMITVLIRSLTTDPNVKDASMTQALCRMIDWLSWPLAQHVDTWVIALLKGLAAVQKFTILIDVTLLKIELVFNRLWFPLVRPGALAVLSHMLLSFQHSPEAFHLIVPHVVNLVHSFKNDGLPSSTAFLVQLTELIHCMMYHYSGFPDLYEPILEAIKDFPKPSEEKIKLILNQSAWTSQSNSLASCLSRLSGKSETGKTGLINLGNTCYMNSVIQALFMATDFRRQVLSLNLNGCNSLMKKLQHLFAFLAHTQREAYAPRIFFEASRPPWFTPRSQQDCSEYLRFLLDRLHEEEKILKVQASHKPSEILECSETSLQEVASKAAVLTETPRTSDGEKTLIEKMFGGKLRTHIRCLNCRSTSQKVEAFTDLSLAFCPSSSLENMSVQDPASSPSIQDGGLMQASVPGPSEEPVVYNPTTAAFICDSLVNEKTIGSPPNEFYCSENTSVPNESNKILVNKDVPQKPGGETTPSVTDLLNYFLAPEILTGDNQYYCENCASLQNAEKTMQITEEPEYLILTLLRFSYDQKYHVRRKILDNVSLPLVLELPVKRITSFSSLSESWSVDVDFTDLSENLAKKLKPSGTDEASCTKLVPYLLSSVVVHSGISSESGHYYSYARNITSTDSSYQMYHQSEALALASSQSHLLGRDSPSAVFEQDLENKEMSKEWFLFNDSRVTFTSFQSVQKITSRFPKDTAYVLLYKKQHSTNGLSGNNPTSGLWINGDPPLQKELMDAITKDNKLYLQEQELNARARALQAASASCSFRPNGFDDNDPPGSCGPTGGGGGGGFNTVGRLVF
Method in brief: as §1

[4] = target: T3, USP39 (UniProt Q53GS9)
T3 sequence (whole entry): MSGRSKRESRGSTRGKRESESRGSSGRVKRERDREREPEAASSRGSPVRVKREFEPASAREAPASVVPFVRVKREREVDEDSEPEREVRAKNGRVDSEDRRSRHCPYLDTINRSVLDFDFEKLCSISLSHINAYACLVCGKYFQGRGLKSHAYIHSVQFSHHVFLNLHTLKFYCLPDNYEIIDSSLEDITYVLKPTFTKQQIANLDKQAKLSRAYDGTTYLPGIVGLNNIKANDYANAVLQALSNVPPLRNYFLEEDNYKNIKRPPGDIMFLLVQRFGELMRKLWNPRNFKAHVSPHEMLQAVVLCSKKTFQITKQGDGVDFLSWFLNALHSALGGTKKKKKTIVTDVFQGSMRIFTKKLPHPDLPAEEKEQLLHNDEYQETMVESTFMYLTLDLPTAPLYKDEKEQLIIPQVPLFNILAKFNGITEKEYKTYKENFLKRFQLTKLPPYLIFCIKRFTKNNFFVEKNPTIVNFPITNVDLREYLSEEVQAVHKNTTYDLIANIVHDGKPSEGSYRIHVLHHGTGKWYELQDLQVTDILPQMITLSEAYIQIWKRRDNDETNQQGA
Method in brief: as §1

[5] = target: T4, USP4 (UniProt Q13107)
T4 sequence (whole entry): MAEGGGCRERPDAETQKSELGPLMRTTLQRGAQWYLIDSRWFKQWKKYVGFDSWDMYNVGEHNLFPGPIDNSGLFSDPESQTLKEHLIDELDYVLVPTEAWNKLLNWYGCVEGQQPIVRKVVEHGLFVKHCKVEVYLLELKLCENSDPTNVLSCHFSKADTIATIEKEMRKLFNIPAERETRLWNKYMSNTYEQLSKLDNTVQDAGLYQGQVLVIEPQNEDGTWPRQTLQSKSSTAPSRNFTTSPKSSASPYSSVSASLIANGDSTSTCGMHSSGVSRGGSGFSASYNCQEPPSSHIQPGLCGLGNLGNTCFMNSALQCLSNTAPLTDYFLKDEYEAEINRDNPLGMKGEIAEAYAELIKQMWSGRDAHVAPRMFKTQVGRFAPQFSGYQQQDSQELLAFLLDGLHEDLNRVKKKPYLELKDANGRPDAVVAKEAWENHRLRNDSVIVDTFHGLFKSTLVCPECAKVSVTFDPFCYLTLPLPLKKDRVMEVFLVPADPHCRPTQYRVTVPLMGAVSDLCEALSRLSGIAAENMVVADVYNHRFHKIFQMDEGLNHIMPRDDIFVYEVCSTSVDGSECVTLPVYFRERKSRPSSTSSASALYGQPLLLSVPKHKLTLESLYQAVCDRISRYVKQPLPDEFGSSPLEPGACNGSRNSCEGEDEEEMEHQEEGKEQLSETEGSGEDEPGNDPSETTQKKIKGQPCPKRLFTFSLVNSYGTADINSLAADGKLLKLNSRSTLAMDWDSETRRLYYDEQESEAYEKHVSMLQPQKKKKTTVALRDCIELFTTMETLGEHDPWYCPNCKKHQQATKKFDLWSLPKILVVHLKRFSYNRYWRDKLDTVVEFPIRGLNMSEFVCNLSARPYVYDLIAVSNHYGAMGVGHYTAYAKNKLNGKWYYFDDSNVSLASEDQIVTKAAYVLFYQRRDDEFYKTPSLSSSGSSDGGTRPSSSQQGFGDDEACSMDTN
Method in brief: as §1

Measured: log2 ratio of Biotin-Ahx-Ub-VS probe labelling

USP34, sequence (Q70CQ2 whole entry, the tested form may be a part): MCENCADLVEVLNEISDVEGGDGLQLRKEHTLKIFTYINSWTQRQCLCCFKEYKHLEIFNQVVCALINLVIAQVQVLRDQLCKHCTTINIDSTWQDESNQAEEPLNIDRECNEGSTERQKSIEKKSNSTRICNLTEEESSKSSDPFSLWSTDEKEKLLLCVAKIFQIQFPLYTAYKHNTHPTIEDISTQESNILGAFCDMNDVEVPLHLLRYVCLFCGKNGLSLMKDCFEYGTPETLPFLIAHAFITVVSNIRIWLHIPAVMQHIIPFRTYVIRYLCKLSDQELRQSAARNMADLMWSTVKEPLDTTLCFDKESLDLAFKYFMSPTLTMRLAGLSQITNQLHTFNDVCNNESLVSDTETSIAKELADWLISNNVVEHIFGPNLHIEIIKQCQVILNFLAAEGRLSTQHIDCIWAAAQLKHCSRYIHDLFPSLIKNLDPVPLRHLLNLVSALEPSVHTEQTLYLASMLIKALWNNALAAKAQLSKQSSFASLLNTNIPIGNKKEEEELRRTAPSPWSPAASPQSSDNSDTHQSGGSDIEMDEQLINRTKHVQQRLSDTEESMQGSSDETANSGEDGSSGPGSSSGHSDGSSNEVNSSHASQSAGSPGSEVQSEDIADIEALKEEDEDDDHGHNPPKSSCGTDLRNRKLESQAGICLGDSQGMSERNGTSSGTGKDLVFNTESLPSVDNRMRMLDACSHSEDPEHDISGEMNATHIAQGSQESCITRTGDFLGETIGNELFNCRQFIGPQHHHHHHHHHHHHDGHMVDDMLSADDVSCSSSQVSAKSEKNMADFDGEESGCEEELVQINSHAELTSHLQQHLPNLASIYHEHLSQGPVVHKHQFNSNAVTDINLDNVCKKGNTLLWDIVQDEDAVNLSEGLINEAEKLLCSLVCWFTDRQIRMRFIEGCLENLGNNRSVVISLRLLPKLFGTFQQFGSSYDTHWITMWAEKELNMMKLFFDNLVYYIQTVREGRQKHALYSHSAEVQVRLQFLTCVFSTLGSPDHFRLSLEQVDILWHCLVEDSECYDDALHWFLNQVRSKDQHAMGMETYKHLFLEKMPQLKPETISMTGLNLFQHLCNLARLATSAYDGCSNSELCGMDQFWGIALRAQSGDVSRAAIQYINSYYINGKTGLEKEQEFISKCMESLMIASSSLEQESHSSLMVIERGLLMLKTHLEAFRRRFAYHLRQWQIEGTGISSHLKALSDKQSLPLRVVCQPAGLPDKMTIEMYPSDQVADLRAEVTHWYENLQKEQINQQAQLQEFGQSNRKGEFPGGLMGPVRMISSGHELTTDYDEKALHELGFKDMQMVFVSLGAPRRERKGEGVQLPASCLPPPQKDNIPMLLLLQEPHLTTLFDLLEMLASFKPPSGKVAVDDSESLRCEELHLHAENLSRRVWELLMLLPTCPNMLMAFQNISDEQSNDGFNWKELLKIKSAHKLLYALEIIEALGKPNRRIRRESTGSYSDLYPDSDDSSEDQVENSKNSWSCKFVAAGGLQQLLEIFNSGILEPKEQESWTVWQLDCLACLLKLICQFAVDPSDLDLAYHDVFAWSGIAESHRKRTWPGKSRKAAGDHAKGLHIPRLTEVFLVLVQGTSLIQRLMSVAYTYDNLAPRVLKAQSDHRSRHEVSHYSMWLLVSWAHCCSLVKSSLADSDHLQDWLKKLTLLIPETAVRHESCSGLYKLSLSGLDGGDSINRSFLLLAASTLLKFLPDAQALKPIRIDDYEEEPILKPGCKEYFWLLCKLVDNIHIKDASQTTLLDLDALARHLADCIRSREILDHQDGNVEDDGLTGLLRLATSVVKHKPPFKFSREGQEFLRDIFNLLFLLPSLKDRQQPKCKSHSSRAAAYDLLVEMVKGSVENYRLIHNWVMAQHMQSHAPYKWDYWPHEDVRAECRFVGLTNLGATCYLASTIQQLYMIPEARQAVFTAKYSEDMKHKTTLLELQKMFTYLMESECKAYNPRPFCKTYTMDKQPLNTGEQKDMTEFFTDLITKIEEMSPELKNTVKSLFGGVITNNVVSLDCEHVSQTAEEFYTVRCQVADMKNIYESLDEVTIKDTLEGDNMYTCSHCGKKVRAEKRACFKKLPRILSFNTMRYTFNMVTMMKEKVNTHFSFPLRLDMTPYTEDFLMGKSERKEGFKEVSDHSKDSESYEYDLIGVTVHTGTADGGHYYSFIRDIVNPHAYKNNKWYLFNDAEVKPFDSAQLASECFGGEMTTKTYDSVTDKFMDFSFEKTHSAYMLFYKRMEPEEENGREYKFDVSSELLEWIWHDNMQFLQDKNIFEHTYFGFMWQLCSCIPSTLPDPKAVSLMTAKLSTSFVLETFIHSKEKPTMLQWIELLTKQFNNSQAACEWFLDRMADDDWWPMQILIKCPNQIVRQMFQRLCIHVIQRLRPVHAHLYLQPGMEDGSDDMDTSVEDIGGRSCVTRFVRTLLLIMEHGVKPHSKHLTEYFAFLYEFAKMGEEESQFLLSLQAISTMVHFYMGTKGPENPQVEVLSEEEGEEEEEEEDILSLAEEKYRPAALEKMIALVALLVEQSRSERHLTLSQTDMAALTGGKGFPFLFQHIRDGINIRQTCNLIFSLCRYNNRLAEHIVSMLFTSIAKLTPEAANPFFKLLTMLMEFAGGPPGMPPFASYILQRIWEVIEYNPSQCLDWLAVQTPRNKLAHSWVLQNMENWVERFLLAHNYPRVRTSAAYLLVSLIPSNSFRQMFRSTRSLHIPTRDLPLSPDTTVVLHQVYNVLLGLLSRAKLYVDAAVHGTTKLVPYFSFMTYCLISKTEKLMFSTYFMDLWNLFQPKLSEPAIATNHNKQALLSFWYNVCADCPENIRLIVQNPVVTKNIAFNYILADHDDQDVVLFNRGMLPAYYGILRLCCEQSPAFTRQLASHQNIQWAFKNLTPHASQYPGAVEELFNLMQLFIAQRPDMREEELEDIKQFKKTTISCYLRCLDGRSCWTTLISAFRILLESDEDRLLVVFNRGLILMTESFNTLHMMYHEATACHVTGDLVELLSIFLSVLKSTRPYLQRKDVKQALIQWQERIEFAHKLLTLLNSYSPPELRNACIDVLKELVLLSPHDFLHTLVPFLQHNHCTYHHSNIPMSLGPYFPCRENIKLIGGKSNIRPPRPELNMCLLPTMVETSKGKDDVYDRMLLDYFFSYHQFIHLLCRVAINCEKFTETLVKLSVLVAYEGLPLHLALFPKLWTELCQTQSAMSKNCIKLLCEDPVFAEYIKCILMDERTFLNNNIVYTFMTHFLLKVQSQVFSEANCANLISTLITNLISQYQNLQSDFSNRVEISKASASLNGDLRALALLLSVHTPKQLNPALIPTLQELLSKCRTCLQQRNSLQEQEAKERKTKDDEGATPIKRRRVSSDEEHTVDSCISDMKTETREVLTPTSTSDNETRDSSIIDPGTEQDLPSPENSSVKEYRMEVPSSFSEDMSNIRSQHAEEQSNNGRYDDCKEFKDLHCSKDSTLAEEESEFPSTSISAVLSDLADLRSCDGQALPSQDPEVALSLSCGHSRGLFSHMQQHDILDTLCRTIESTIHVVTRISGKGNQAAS

CC(c1ccccc1)N(C)C(=O)CCl (stereo not given)
inactive: [1] -0.323 | [2] -0.306 | [3] -0.0902 | [4] -0.413 | [5] -0.289

Reference: the supplement of paper PMC11732987, “Enantioselective OTUD7B fragment discovery through chemoproteomics screening and high-throughput optimisation” (Communications Chemistry, 2025)
